Screening data from PubChem.
The entries come from a sample that favours hits as a whole.
AMA1 RON2 block = qHTS for Inhibitors of AMA1-RON; Towards Development of Antimalarial Drug Lead: Primary Screen; actives 0.2% (n = 360,000); Plasmodium falciparum AMA1 (3D7) - RON2 peptide interaction; Potency, µM (doses to about 58.2 µM), without a hit: at the top dose activity change, negative = inhibition, usual class: inhibitors; AlphaScreen AMA1-biotinylated RON2 peptide binding; AID 720542, 2013;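 further: potency means the concentration at half of the fitted maximal effect; 0% = vehicle wells and -100% = peptide control; nearly all actives have a fitted effect of over 45% in size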
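AMA1 (3D7) with his tag at 25 nM final met compounds first, then biotinylated RON2 peptide at 25 nM; detection used donor plus acceptor beads, 10 µg/mL apiece, read by AlphaScreen after 30 min at room temperature.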
AmpC no deterg = qHTS Inhibitors of AmpC Beta-Lactamase (assay without detergent); Potency, µM (titrated, usually from 57.1 µM), without a hit: top-dose activity change, negative = inhibition, most hits filed as inhibitors; AID 485341, 2010; P00811; actives 0.52% (n = 330,000); AmpC nitrocefin hydrolysis, absorbance 480 nm, 0.0001% Triton;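 further: potency means the concentration at half of the fitted maximal effect; plate controls were no compound for no effect and no enzyme for full effect; nearly all actives have a fitted effect of over 20% in size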
Target sequence (P00811 whole entry, looked up): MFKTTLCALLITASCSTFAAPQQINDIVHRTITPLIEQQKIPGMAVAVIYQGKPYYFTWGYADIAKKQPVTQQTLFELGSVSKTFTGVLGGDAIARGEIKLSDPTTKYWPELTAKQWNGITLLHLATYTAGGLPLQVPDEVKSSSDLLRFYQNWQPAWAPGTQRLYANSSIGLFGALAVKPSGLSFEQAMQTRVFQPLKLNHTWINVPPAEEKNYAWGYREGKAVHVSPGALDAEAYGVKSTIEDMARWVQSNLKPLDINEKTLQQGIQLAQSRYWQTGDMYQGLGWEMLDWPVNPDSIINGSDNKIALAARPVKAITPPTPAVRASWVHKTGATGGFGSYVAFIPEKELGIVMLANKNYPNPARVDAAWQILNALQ
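20 mM phosphate pH 7.0 + 0.01% (detergent screen) or 0.0001% Triton X-100; 5.3 nM AmpC reagent; cpd preinc 15 min RT; nitrocefin (800 uM stock) to start; A480 q20 s × 4 min; Activity was normalised to no-enzyme and no-compound control wells.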
CHX counter = Cycloheximide Counterscreen for Small Molecule Inhibitors of Shiga Toxin | cell reporter, cycloheximide protein synthesis inhibition counterscreen | max response, % | actives 12% (n = 300,000) | AID 2314, 2010; in the data active means max response mostly above about 13%, no sharp cut-off; inactive means mostly below about 14%; further: read at 38.3 µM for the half of the compounds with a filed dose; 0% is about no effect
AmpC inh detg = qHTS Inhibitors of AmpC Beta-Lactamase (assay with detergent) | AID 485294, 2010 | Potency, µM (series often up to 114 µM), for inactives: at the top dose activity change, negative = inhibition, most hits filed as inhibitors | actives 0.041% (n = 370,000) | AmpC hydrolysis of nitrocefin, absorbance 480 nm, 0.01% Triton;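 further: potency means the concentration at half of the fitted maximal effect; 0% = no-compound wells and -100% = no-enzyme wells; nearly all actives have a fitted effect of over 25% in size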
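20 mM phosphate pH 7.0 + 0.01% (detergent screen) or 0.0001% Triton X-100; 5.3 nM AmpC reagent; cpd preinc 15 min RT; nitrocefin (800 uM stock) to start; A480 q20 s × 4 min; Activity was normalised to no-enzyme and no-compound control wells.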
SARS PLP yeast = qHTS of Yeast-based Assay for SARS-CoV PLP | S. cerevisiae expressing SARS-CoV PLpro, growth rescue | actives 0.19% (n = 330,000) | Potency, µM (top dose mostly 32.9 µM), inactives show top-dose activity, positive = growth rescue, usual class: activators; calls by dose curve; further: potency means the concentration at half of the fitted maximal effect; 0% is about no effect; nearly all actives have a fitted effect of over 55% in size
Shiga toxin inh = A qHTS for Small Molecule Inhibitors of Shiga Toxin | Vero cells, Shiga toxin protein synthesis inhibition reporter | inhibition, % at 38.7 µM | actives 9.2% (n = 290,000) | AID 2315, 2010; in the data active means inhibition mostly above about 28%, no sharp cut-off; inactive means mostly below about 43%; further: 0% is about no effect
* = called active by the depositor; u = inconclusive; x = no result given; + = active, no number; [ ] = remark or other dose. Unless noted, the call rests on the fitted dose curve; in most records, active means well fitted curve in the direction sought with a large enough effect; inconclusive means small, poorly fitted or top-dose-only effect, or another doubt; inactive means no such curve, though single readings can be large; an effect the other way counts as inactive or inconclusive.

SMILES	AMA1 RON2 block	AmpC no deterg	CHX counter	AmpC inh detg	SARS PLP yeast	Shiga toxin inh
COc1cc(O)cc2occ(-c3ccc(O)cc3)c(=O)c12	-15.5%	-21.4%	13.1*	5.0%	0.7%	11.8
O=C(N/N=C/c1ccc2c(c1)OCO2)C(=O)Nc1ccccc1Cl	0.0%	-6.0%	-2.0	-3.3%	1.3%	22.5
CCn1c2ccccc2c2cc(NC(=O)COC(=O)C3CCC(=O)N3)ccc21 (stereo not drawn)	0.3%	80.3%	-1.2	-13.8%	-2.3%	21.0
Cc1cccc(N2C(=O)CN=C2Nc2nc(C)cc(C)n2)c1	-9.2%	-15.6%	-7.1	-6.6%	3.0%	-17.2
O=C(CSc1nc2ccc(Cl)cc2[nH]1)c1cccs1	17.2%	-29.7%	57.8*	9.2%	0.3%	122.4*
Cc1cc(C(=O)NCc2ccccc2Cl)c2c(C)nn(-c3ccccc3)c2n1	x	x	x	21.1%	x	x
Cc1ccc(OCCCN2CCOCC2)c([N+](=O)[O-])c1	-24.8%	-3.3%	35.9*	-11.3%	-14.9%	73.6*
O=C(Nc1sc2c(c1C(=O)O)CCCC2)c1ccc(Cl)cc1	0.2%	-31.1%	18.8*	-21.8%	-31.3%	28.8
O=c1[nH]c(/C=C2\C=Nc3ccccc32)c(O)n1Cc1ccccc1F	-3.2%	-33.0%	1.6	10.2%	-1.6%	39.8
Cc1cc(C(C)(C)C)ccc1NC(=O)CC(C)(C)CC(=O)O	14.6%	-12.2%	49.0*	-6.7%	0.8%	82.1*
CCOc1ccc(NC(=O)N2CCC(n3nnc4ccccc43)CC2)cc1	10.8%	-14.6%	-1.6	-6.9%	-0.7%	16.4
O=C(c1ccc(Cl)c(Cl)c1)c1cnc(Nc2ccccc2)s1	26.4%	-19.4%	10.7	2.3%	-3.4%	-3.6
CCN(C(=O)[C@@H]1CCCN1C(=O)c1cccs1)c1nc2cc(Cl)ccc2s1	-27.9%	140.8%	18.2*	u	-0.5%	8.8
CCC1(c2ccccc2)NC(=S)N(c2ccc(C)cc2)N1 (stereo not drawn)	52.7%	-34.7%	27.4*	u	11.0%	54.0
CCC1Oc2ccccc2N(CC(=O)N2CCOCC2)C1=O (stereo not drawn)	1.2%	-8.6%	-6.4	-6.2%	7.9%	-2.9
CC(C)(C)c1nc(CN2CCCCC2)cc(CN2CCCCC2)c1O	-13.1%	17.6%	-1.8	-8.6%	1.3%	-11.8
O=C(Nc1ccc2c(c1)CCC2)c1ncoc1-c1ccccc1F	-2.4%	-28.6%	27.3*	u	1.4%	78.7
CC(C)c1ccc(OCC(=O)Nc2ccc(OC(F)(F)F)cc2)cc1	13.0%[11.6 µM]	-7.2%	3.9	-13.5%	-8.7%	-24.9
O=C(NCc1ccccn1)c1ccc(N2CCCC2=O)cc1	73.0%	-21.0%	23.5*	-9.1%	-1.9%	26.6
COc1ccc(C2C(C(C)=O)=C(O)C(=O)N2CCc2c[nH]c3ccccc23)cc1OC (stereo not drawn)	-8.8%	-12.8%	-4.3	u	-8.9%	-12.8
Cc1ccc(S(=O)(=O)Nc2cccc(-c3ccc(N4CCC(C)CC4)nn3)c2)s1	x	x	x	-3.1%	x	x
O=C1CC(SC(=Nc2ccccc2)Nc2ccccc2)C(=O)N1c1ccc(Cl)cc1 (stereo not drawn)	0.2%	-5.2%	-1.6	-6.1%	3.1%	-2.4
COc1ccc(NC(=O)c2coc3ccccc23)cc1OC	5.7%	-10.9%	20.4*	u	3.4%	71.2*
O=C(Nc1ccccc1F)NC1CCCc2ccccc21 (stereo not drawn)	4.0%	-31.2%	11.8	-10.2%	-3.3%	34.0*
CCc1nc(N2CCN(C(=S)NCCCOC)CC2)c2c3c(sc2n1)CCCC3	0.0%	159.2%	0.5	0.7%	-15.7%	-8.6
CN1C(=O)c2ccc(C(=O)NCc3ccccc3)cc2C1=O	0.8%	u	-3.2	-3.9%	-0.6%	3.3
Cn1c(SCc2ccc3c(c2)OCO3)nnc1-c1ccccc1	-4.2%	-10.1%	15.5*	-12.0%	-1.4%	21.9*
C/C(=N\NC(=O)c1c[nH]c2ccccc12)c1ccc2c(c1)OCO2	23.8%	-37.5%	29.5*	-3.8%	0.0%	42.0*
Cc1ccccc1N(CC(=O)NCc1ccco1)C(=O)CCC(=O)Nc1nccs1	6.2%	-3.9%	-3.7	6.3%	3.0%	24.1
